Source: PubChem BioAssay
Calls of active or inactive are those of the source.

Key:
[1] = test system: PRMT1 (protein arginine N-methyltransferase 1); test: small molecules binding arginine methyltransferase PRMT1 – biochemical, small-molecule microarray, 635 nm fluorescence, primary screen (AID 1088); settings: higher = more signal;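 also: binding of Prmt1 protein to compounds spotted on small-molecule microarray slides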
[2] = growth effects on S. cerevisiae YJM789 – YJM789 clinical isolate, OD600, 24 h, basal, primary screen (AID 1089); settings: higher = more signal, called active from +8 up or from −8 down;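 also: growth of clinical yeast isolate S. cerevisiae YJM 789 seeded 1000 cells per well; test concentration not given here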
[3] = S. pombe growth modifiers, basal conditions – strain 972, OD600, 24 h, no modulator, primary screen (AID 1090);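 also: basal condition with compound alone and no growth modifier present; test concentration not given here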; settings: S. pombe 972 growth, higher = more signal, called active from +8 up or from −8 down
[4] = budding yeast growth modifiers under rapamycin – strain BY4716, OD600, 96 h, primary screen (AID 1091); also: test concentration not given here; settings: S. cerevisiae BY4716 + rapamycin, higher = more signal, called active from +8 up or from −8 down
[5] = target: Torsin-1A-interacting protein 2 (Homo sapiens) (UniProt Q8NFQ8); test: small molecules binding lysate-expressed LULL1 – cell lysate, human LULL1 lysate, 635/667 nm fluorescence, primary screen (AID 1092); settings: small-molecule microarray, hLULL1 lysate binding, 635 nm fluorescence; higher = more signal;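 also: probe is lysate of COS7 cells overexpressing human LULL1; score merges per-feature 667 nm fluorescence with signal-to-noise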
Chain of Torsin-1A-interacting protein 2 (Homo sapiens) (Q8NFQ8 whole entry, looked up): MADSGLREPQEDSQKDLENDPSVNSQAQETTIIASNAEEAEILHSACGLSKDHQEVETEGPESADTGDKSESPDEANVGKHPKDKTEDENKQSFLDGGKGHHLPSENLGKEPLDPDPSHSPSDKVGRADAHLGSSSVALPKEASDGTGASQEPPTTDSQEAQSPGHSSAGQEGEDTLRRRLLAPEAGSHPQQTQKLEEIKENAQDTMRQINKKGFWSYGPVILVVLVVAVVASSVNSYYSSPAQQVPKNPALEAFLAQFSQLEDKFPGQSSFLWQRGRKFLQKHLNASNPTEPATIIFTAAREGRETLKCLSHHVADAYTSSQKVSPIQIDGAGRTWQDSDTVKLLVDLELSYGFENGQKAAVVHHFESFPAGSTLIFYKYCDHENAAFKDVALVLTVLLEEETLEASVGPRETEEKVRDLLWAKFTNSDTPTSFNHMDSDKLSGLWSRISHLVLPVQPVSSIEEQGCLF

[6] = optical density change of DRC41 E. coli – strain DRC41, OD650, 24 h, E. coli filamentation project, primary screen (AID 1093);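 also: MC1000 strain lacking acrAB efflux and sulA so SOS filamentation is blocked; test concentration not given here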; settings: E. coli DRC41 growth, higher = more signal, called active from +8 up or from −8 down
[7] = probe aLefty2 binding to arrayed compounds – biochemical, biotinylated probe, 635/667 nm fluorescence, primary screen (AID 1094); settings: small-molecule microarray, higher = more signal;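 also: score merges spot fluorescence near 667 nm with spot signal-to-noise ratio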
[8] = test system: Noggin (protein binding on small-molecule microarray); test: small molecules binding Noggin protein – biochemical, 635/667 nm fluorescence, primary screen (AID 1095); settings: 635 nm fluorescence, higher = more signal;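 also: score merges 667 nm feature fluorescence with signal to noise over triplicate slides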
[9] = target: Neurogenic locus notch homolog protein 3 (Homo sapiens) (UniProt Q9UM47); test: small molecules binding NOTCH3 protein – biochemical, 635/667 nm fluorescence, primary screen (AID 1096); settings: small-molecule microarray, 635 nm fluorescence, higher = more signal
Chain of Neurogenic locus notch homolog protein 3 (Homo sapiens) (Q9UM47 whole entry, looked up): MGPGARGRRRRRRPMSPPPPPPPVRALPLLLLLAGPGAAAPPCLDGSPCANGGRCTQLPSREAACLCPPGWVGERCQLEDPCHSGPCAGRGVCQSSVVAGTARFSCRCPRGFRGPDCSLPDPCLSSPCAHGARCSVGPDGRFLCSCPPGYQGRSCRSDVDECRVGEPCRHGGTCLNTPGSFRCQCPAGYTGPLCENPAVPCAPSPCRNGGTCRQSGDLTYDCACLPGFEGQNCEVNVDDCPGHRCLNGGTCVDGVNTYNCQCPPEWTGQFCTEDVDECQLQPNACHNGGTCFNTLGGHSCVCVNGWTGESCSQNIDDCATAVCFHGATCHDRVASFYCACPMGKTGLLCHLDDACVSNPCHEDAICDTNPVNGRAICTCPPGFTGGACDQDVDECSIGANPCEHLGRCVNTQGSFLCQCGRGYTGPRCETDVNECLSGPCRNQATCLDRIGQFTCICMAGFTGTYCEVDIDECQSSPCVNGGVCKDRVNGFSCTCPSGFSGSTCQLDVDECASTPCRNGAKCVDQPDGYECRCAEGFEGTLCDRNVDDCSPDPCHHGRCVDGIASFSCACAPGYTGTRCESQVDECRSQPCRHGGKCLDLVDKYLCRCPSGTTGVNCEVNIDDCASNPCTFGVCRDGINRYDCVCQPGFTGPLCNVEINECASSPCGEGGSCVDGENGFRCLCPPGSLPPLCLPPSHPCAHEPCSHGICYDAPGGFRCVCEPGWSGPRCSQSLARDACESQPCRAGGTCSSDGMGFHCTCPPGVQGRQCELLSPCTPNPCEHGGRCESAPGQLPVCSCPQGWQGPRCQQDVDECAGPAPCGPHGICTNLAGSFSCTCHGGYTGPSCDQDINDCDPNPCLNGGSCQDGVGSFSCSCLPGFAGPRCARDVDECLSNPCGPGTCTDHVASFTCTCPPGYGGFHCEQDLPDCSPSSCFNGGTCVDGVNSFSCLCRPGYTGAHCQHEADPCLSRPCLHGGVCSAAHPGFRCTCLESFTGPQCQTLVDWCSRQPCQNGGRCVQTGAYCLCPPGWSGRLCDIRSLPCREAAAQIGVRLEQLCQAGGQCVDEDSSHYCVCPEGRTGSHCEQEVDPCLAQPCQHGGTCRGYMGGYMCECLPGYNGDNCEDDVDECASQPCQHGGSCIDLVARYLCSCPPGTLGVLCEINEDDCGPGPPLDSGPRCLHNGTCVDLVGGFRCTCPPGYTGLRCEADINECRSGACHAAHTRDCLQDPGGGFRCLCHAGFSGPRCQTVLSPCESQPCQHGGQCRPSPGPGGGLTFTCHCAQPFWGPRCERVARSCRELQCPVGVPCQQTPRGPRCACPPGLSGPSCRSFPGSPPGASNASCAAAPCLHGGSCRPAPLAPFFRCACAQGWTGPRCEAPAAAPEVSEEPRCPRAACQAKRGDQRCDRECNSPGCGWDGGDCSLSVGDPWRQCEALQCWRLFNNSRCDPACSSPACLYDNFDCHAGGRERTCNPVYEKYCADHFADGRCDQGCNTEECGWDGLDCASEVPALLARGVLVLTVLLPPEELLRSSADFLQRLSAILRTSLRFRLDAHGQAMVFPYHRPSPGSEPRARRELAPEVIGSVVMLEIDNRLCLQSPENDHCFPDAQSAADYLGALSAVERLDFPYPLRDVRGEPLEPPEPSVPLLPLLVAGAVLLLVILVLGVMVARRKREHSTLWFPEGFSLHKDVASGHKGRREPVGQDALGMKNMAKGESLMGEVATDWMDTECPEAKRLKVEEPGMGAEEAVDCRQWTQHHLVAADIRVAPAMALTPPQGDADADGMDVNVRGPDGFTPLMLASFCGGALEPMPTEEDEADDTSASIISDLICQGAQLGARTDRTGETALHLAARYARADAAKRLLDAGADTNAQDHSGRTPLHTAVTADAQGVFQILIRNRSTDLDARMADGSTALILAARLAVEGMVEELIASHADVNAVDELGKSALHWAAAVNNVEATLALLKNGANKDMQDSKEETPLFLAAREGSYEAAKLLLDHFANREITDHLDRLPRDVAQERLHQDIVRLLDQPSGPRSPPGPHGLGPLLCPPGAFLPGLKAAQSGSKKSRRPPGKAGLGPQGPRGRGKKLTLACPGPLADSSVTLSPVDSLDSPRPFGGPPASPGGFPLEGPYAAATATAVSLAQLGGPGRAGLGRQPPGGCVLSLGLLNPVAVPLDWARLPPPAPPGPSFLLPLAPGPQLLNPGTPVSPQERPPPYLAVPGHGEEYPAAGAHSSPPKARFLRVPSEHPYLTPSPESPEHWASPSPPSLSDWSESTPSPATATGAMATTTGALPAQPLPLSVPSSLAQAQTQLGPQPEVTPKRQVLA

[10] = probe aEGFR binding to arrayed compounds – biochemical, biotinylated probe, 635/667 nm fluorescence, primary screen (AID 1097); settings: small-molecule microarray, higher = more signal;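 also: probe is a biotinylated anti-EGFR antibody binding compounds printed on slides; score combines fluorescence near 667 nm and signal to noise of each spot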

| SMILES | composite z-score [1] | z-score [2] | z-score [3] | z-score [4] | composite z-score [5] | z-score [6] | composite z-score [7] | composite z-score [8] | composite z-score [9] | composite z-score [10] |
| --- | --- | --- | --- | --- | --- | --- | --- | --- | --- | --- |
| C[C@H]1CC[C@H]2C(=O)O[C@H](CO)CN2[C@@H]1c1ccc(Br)cc1 | 0.995 | -1.57 (inactive) | -16.2 (active) | -3.33 (inactive) | 0.139 | 1.88 (inactive) | -0.141 | 0.417 | -0.811 | -0.0738 |
| CO[C@@H](C(C)C)[C@@H](C)C1OC(=O)CC1O (stereo not given in full) | -0.255 | 0.0031 (inactive) | 0.0183 (inactive) | -0.582 (inactive) | 0.338 | 0.457 (inactive) | -0.161 | -0.614 | -0.716 | -0.195 |
| CCOC(=O)CCN1C(=O)[C@H]2[C@H]3[C@H](O)[C@H](O)CC(=NOCC=C(C)CCC=C(C)C)[C@@H]3CC[C@H]2C1=O | 0.316 | -1.28 (inactive) | 0.237 (inactive) | -0.44 (inactive) | 1.01 | 6.79 (inactive) | -0.197 | 0.742 | 0.808 | -0.0415 |
| CCOC(=O)[C@H](Cc1ccccc1)NC(=O)CCC1CC(OC(=O)NCc2ccc3c(c2)OCO3)CC2(CCCC(COC(=O)NCCOC)O2)O1 (stereo not given in full) | 1.56 | -0.439 (inactive) | -0.25 (inactive) | -0.364 (inactive) | 2.34 | -0.141 (inactive) | -0.166 | 0.884 | 1.05 | 0.0059 |
| CC(C)[C@@H](OCc1ccccc1)[C@H](C)C=NOC[C@@H](O)[C@H]1O[C@@H]2OC(C)(C)O[C@@H]2[C@H]1O | 0.763 | 0.87 (inactive) | 1.05 (inactive) | 0.821 (inactive) | 0.758 | 0.517 (inactive) | -0.132 | 1.07 | 0.676 | -0.0828 |
| COC(=O)[C@H](C)NC(=O)CCC1CC(OC(=O)NCc2ccc3c(c2)OCO3)CC2(CCCC(COC(=O)NCCC(C)C)O2)O1 (stereo not given in full) | 1.55 | -0.916 (inactive) | -0.031 (inactive) | -1.24 (inactive) | 2.28 | 0.861 (inactive) | -0.166 | 0.501 | 0.437 | -0.0858 |
| CC(C)=NOC(C)CN1CCCCc2nc(C)c(C)cc21 (stereo not given) | 0.434 | -0.139 (inactive) | -0.104 (inactive) | -0.0334 (inactive) | 1.04 | 0.194 (inactive) | -0.0441 | 0.634 | -0.0247 | -0.027 |
| CC(C)=NOC(C)CN1CCCc2nc(C)c(C)cc21 (stereo not given) | 1.58 | 0.777 (inactive) | 0.516 (inactive) | 0.347 (inactive) | 1.31 | -0.196 (inactive) | 0.406 | 0.674 | 1.07 | 0.0287 |
| C[C@@H]1CC[C@H]2C(=O)OC(Cc3ccccc3)CN2[C@H]1c1ccc(Br)cc1 (stereo not given in full) | 1.28 | 0.127 (inactive) | -6.77 (inactive) | -0.624 (inactive) | 1.18 | 0.823 (inactive) | -0.0923 | 0.151 | 0.0343 | -0.133 |
| C=CC[C@@H]1C=CC(ON=C(C)C)[C@@H](CO)O1 (stereo not given in full) | -0.316 | 1.03 (inactive) | 0.446 (inactive) | 1.16 (inactive) | -0.632 | 0.452 (inactive) | -0.103 | -0.117 | -1.08 | -0.215 |
| O=C1[C@H]2[C@H]3[C@H](O)[C@H](O)CC(=NOC[C@@H](O)COCc4ccco4)[C@@H]3CC[C@H]2C(=O)N1C1CCCCC1 | 1.39 | 1.61 (inactive) | -0.0798 (inactive) | -0.133 (inactive) | 1.25 | 0.61 (inactive) | -0.061 | 1.75 | 0.437 | 0.0583 |
| CC(C)=CCCC(C)=CCON=C1C[C@@H](O)[C@@H](O)[C@@H]2[C@@H]3C(=O)N(Cc4ccc5c(c4)OCO5)C(=O)[C@@H]3CC[C@H]12 | 1.44 | 0.329 (inactive) | 0.197 (inactive) | -0.251 (inactive) | 1.93 | 0.103 (inactive) | -0.166 | 0.564 | 0.907 | -0.0271 |
| CCOC(=O)CCN1C(=O)[C@H]2[C@H]3[C@H](O)[C@H](O)CC(=NNC(=O)OCC)[C@H]3CC[C@H]2C1=O | 0.0158 | 0.654 (inactive) | -1.45 (inactive) | 0.305 (inactive) | 0.0756 | -0.637 (inactive) | -0.139 | 0.412 | -0.818 | -0.12 |
| C[C@@H]1CC[C@H]2C(=O)O[C@@H](COc3ccc(C(C)(C)C)cc3)CN2[C@H]1c1ccc(Br)cc1 | 0.76 | 0.267 (inactive) | -0.0416 (inactive) | -0.264 (inactive) | 0.456 | 0.113 (inactive) | -0.159 | 0.307 | -0.288 | -0.0326 |
| C[C@H]1CC[C@H]2C(=O)N[C@H](Cc3ccccc3)C(=O)N2[C@@H]1c1ccccc1 | -0.0481 | 0.492 (inactive) | 0.0432 (inactive) | -0.489 (inactive) | 0.217 | 0.805 (inactive) | -0.17 | 0.413 | -0.304 | -0.0794 |
| CC(C)=NO[C@H](C)c1cn([C@@H]2COC[C@H]2O)nn1 | 0.629 | -0.173 (inactive) | -1.02 (inactive) | 0.127 (inactive) | 0.242 | 0.132 (inactive) | -0.0936 | 0.683 | 0.562 | 0.0102 |
| COC(=O)CC=C[C@@H](C)[C@@H](C=NOC(C)CN1CCCc2nc(C)c(C)cc21)NS(=O)(=O)c1ccc(C)cc1 (stereo not given in full) | 1.3 | 0.207 (inactive) | 0.12 (inactive) | -0.0152 (inactive) | 1.05 | 0.644 (inactive) | 0.156 | 0.629 | 0.812 | -0.0158 |
| O=C1C[C@@H](O)[C@@H](O)[C@@H]2[C@@H]3C(=O)N(C4CCCCC4)C(=O)[C@@H]3CC[C@@H]12 | 0.607 | 0.93 (inactive) | -0.509 (inactive) | -0.149 (inactive) | 0.905 | 0.536 (inactive) | -0.137 | 0.354 | 0.57 | -0.0921 |
| COC(=O)[C@@H]1CC[C@H](C)[C@@H](c2ccc(Br)cc2)N1 | -2.1 | 0.826 (inactive) | 0.771 (inactive) | 1.08 (inactive) | 1.24 | 0.532 (inactive) | 0.195 | -0.265 | -1.19 | -0.044 |
| CCOC(=O)NN=C1C[C@@H](O)[C@@H](O)[C@@H]2[C@@H]3C(=O)N(c4ccc(F)cc4F)C(=O)[C@@H]3CC[C@H]12 | -0.334 | -0.01 (inactive) | -0.816 (inactive) | -0.155 (inactive) | -0.35 | 0.786 (inactive) | -0.185 | 0.555 | 0.625 | 0.021 |
| C#CCCCON=C1C[C@@H](O)[C@@H](O)[C@@H]2[C@@H]3C(=O)N(C[C@@H]4CCCO4)C(=O)[C@@H]3CC[C@@H]12 | 0.345 | -0.281 (inactive) | 0.504 (inactive) | -0.747 (inactive) | 0.379 | 0.133 (inactive) | -0.119 | 0.595 | 0.752 | -0.0436 |
| O=C1CCCC=C1C(O)c1ccc([N+](=O)[O-])cc1 (stereo not given) | 0.0679 | -0.293 (inactive) | 0.0434 (inactive) | -0.289 (inactive) | -0.33 | 0.999 (inactive) | -0.114 | 0.111 | 0.273 | 0.613 |
| CC(C)CON=C1C[C@@H](O)[C@@H](O)[C@@H]2[C@@H]3C(=O)N(Cc4ccc5c(c4)OCO5)C(=O)[C@@H]3CC[C@@H]12 | 0.731 | -0.12 (inactive) | 0.54 (inactive) | -0.409 (inactive) | 1.69 | -0.38 (inactive) | -0.195 | 0.697 | -0.173 | -0.192 |
| CC(C)=CCCC(C)=CCON=C1C[C@@H](O)[C@@H](O)[C@@H]2[C@@H]3C(=O)N(Cc4ccc5c(c4)OCO5)C(=O)[C@@H]3CC[C@@H]12 | 1.54 | 0.0718 (inactive) | 1.03 (inactive) | -0.864 (inactive) | 2.06 | 0.813 (inactive) | 0.0478 | 0.837 | 0.983 | -0.0432 |
| CO[C@@H](C1CCCCC1)[C@@H](C)[C@H](OCc1cccc(Br)c1)[C@@H](C)CO | 0.0812 | -0.407 (inactive) | -16.4 (active) | -1.11 (inactive) | 0.366 | 0.114 (inactive) | -0.181 | 0.307 | 0.322 | -0.0549 |
| COC(=O)CC=C[C@@H](C)[C@@H](C=NOC[C@@H](O)COCc1ccco1)NS(=O)(=O)c1ccc(C)cc1 | 0.0315 | 0.0457 (inactive) | 1.02 (inactive) | 0.0521 (inactive) | -1.12 | 0.835 (inactive) | -0.202 | 0.704 | -0.834 | -0.195 |
| O=C1C[C@@H](O)[C@@H](O)[C@@H]2[C@@H]3C(=O)N(Cc4ccccc4)C(=O)[C@@H]3CC[C@H]12 | -0.326 | 0.179 (inactive) | -0.253 (inactive) | -0.138 (inactive) | -0.14 | -0.188 (inactive) | -0.107 | 0.497 | 0.545 | -0.0171 |
| CCN1C(=O)[C@H]2[C@@H]3C(=CC[C@H]2C1=O)C(=O)[C@H]1O[C@H]1[C@H]3O | 0.833 | 0.367 (inactive) | -0.3 (inactive) | 0.247 (inactive) | -0.176 | -0.763 (inactive) | -0.138 | 0.609 | 0.732 | 0.0107 |
| COC(=O)[C@@H]1CC[C@H](C)[C@@H](c2ccc(C)cc2)N1C(=O)c1ccc(C=NO[C@@H](C)c2cc(-c3c(C)cc(C)cc3C)no2)cc1 | 1.05 | -0.0984 (inactive) | 0.358 (inactive) | 0.612 (inactive) | 0.919 | 0.328 (inactive) | -0.0727 | 0.3 | 0.35 | -0.165 |
| CCOC(=O)[C@H](Cc1ccccc1)NC(=O)CCC1CC(OC(=O)NCCc2ccc(F)cc2)CC2(CCCC(COC(=O)NCCC(C)C)O2)O1 (stereo not given in full) | 1.56 | 0.91 (inactive) | 0.902 (inactive) | 0.783 (inactive) | 2.32 | 0.087 (inactive) | -0.145 | 1.24 | 1.07 | -0.0424 |
